# Test results as given in ChEMBL document CHEMBL3988442, “University of Dundee, Small-Polar-MMV Screening Library” (2021).
# For some assays here: Potency and affinity values are given separately.
# Columns and labels:
# Set-up in all cases: scale not given: direction of the effect not stated beside the values
# [1] = molecular target: Protein translocase subunit SecA (Escherichia coli (strain K12)) (UniProt P10408); experiment: Assay to Identify E. coli SecA ATPase Inhibitors; assay type: functional; conditions: 30 µM
# Sequence of Protein translocase subunit SecA (Escherichia coli (strain K12)) (P10408 whole entry): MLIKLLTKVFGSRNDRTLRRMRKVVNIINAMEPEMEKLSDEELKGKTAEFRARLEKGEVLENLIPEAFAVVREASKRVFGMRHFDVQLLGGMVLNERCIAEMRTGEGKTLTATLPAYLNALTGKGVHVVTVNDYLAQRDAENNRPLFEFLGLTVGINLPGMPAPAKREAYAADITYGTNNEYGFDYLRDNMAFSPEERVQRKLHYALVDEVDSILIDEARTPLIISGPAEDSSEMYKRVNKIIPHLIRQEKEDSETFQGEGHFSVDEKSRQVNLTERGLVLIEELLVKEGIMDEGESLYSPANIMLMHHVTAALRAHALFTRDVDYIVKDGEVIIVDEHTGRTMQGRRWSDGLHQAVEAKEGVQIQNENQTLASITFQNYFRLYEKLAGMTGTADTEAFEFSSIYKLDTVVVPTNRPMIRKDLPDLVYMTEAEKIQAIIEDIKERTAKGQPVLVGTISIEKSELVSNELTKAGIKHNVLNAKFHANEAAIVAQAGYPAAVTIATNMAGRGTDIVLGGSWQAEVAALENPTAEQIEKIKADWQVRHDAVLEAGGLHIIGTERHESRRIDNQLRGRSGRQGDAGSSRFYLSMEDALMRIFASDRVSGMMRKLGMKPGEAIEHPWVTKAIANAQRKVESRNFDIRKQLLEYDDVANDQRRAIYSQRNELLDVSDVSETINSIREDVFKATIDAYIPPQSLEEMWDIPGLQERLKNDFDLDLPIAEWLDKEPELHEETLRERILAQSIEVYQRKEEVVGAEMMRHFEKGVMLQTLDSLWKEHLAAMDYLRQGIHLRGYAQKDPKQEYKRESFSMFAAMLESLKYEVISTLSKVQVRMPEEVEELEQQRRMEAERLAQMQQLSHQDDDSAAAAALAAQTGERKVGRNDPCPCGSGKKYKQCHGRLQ
# [2] = molecular target: T1, Ubiquitin-activating enzyme e1, putative (Leishmania donovani (strain BPK282A1)) (UniProt E9BSI1); experiment: Leishmania donovani Ubiquitin Activating Enzyme (LdE1); assay type: functional; conditions: 30 µM
# T1 sequence (whole entry): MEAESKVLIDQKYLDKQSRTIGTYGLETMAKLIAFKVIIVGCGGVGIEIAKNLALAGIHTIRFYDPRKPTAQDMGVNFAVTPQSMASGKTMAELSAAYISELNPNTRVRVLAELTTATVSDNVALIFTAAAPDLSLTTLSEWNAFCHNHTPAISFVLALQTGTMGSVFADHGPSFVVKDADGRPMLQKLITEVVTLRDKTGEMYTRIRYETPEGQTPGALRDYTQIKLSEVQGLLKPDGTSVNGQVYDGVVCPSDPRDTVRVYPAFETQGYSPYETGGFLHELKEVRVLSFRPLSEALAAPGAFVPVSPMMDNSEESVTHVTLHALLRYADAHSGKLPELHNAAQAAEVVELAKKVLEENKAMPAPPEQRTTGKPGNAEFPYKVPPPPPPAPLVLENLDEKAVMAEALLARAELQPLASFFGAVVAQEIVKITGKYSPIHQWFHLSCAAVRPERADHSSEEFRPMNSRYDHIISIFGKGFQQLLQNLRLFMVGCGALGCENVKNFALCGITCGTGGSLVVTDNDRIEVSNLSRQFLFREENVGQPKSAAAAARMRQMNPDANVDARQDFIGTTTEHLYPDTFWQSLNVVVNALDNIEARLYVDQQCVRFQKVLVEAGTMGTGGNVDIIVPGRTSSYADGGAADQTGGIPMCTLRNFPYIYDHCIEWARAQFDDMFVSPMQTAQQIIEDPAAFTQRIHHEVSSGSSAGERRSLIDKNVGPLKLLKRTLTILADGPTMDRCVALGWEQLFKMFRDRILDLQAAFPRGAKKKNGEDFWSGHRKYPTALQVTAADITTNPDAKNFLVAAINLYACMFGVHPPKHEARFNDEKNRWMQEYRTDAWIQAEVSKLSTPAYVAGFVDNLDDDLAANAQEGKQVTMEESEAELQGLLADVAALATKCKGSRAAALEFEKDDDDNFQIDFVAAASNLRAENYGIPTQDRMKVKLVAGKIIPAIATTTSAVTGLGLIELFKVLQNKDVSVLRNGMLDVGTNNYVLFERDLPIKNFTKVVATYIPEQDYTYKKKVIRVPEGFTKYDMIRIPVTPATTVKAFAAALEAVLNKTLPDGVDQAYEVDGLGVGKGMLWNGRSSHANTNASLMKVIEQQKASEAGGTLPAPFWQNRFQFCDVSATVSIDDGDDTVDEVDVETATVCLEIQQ
# [3] = molecular target: AMP-activated protein kinase, AMPK (Homo sapiens) (UniProt P54646+O43741+P54619+Q9UGJ0+Q9Y478+Q13131+Q9UGI9); experiment: AMP-dependent Kinase enzyme assay. An in vitro enzyme assay that detects ADP turnover that is directly proportional to AMPK activity. This uses naive AMPK that is activated during the assay with MK-8722; assay type: functional; conditions: 30 µM
# [4] = molecular target: Sialic acid-binding Ig-like lectin 9 (Homo sapiens) (UniProt Q9Y336); experiment: Hs-Siglec9 ALPHAscreen SOP 20170721; conditions: 10 µM
# Sequence of Sialic acid-binding Ig-like lectin 9 (Homo sapiens) (Q9Y336 whole entry): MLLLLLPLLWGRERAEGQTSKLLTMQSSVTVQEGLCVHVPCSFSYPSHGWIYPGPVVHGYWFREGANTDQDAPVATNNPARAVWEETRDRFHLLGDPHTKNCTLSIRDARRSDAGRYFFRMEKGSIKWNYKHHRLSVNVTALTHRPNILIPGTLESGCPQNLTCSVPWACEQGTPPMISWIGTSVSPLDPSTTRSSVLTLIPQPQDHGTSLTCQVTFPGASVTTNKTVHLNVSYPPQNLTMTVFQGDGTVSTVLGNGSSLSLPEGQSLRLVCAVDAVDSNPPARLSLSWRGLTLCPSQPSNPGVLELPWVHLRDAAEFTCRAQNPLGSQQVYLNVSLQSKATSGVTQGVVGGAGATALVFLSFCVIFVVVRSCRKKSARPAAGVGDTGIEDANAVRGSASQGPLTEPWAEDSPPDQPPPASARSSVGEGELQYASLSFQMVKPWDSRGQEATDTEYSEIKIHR
# Trypanosoma cruzi = experiment: Trypanosoma cruzi phosphomannomutase and mannose-1-phosphate guanylyltransferase assay; assay type: functional; conditions: 10 µM
# [5] = molecular target: T2, Arginase-2, mitochondrial (Homo sapiens) (UniProt P78540); experiment: in vitro enzyme assay to detect the production of urea directly proportional to the activity of Arginase II; assay type: functional; conditions: 33.3 µM; further: in the data most compounds retested in dose-response had high values
# T2 sequence (whole entry): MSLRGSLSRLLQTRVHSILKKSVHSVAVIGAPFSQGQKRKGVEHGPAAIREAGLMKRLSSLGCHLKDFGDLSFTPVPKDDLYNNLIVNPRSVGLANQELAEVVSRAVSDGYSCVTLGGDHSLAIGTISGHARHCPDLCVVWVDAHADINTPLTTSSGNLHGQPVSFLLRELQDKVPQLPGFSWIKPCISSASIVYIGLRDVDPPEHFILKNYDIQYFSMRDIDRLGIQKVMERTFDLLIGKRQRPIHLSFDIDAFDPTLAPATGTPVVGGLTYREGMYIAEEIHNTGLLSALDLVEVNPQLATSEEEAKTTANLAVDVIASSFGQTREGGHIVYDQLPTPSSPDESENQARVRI
# [6] = molecular target: T3, Proteasome subunit beta (Trypanosoma cruzi) (UniProt O96673); experiment: Trypanosoma cruzi proteasome chymotrypsin-like activity (TcProtChymo) assay.; further: in the data most compounds retested in dose-response had high values; assay type: functional; conditions: 9.37 µM
# T3 sequence (whole entry): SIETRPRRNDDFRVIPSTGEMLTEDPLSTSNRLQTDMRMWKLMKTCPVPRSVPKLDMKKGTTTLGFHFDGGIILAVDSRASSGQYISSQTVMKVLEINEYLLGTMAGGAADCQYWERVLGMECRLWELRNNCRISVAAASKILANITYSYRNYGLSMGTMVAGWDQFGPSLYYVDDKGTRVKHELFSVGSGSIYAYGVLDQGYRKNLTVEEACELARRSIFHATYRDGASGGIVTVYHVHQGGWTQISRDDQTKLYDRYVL
# Homo sapiens = organism: Homo sapiens; experiment: To identify inhibition of the IFN signalling (Jak-Stat) pathway via expression of an eGFP reporter gene under the control of an IFN-stimulated response element (ISRE) containing MxA promoter.; assay type: functional; conditions: 30 µM
# [7] = molecular target: T4, Tyrosyl-tRNA synthetase, putative (Trypanosoma cruzi (strain CL Brener)) (UniProt Q4DSP6); experiment: Trypanosoma cruzi tyrosyl tRNA synthetase (TcYRS) _High Tyrosine SOP; assay type: functional; conditions: 30 µM; further: in the data most compounds retested in dose-response had high values
# T4 sequence (whole entry): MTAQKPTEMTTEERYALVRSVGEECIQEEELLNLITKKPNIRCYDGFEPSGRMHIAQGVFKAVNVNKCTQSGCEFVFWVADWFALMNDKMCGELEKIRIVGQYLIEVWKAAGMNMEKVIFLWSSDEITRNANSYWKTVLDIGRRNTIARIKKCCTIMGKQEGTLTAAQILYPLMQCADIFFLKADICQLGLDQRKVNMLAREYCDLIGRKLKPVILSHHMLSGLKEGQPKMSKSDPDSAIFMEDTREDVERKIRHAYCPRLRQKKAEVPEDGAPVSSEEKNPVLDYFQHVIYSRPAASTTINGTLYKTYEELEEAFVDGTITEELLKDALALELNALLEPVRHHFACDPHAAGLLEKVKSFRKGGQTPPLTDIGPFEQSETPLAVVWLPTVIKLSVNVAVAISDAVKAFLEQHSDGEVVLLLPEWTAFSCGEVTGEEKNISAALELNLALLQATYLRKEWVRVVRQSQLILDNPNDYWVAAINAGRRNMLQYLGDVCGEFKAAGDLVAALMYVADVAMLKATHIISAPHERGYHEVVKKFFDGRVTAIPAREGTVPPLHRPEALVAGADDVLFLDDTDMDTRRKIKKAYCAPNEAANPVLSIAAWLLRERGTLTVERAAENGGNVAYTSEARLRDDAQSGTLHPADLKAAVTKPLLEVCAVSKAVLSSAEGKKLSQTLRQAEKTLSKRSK
# [8] = molecular target: T4, Tyrosyl-tRNA synthetase, putative (Trypanosoma cruzi (strain CL Brener)); experiment: Trypanosoma cruzi tyrosyl tRNA synthetase (TcYRS) SOP; assay type: functional; conditions: 30 µM
# [9] = molecular target: Chromo domain-containing protein 1 (Saccharomyces cerevisiae (strain ATCC 204508 / S288c) (Baker's yeast)) (UniProt P32657); experiment: ScCHD-1 Enzyme Inhibition Assay; assay type: functional; conditions: 30 µM; further: in the data most compounds retested in dose-response had high values
# Sequence of Chromo domain-containing protein 1 (Saccharomyces cerevisiae (strain ATCC 204508 / S288c) (Baker's yeast)) (P32657 whole entry, the tested form may be a part): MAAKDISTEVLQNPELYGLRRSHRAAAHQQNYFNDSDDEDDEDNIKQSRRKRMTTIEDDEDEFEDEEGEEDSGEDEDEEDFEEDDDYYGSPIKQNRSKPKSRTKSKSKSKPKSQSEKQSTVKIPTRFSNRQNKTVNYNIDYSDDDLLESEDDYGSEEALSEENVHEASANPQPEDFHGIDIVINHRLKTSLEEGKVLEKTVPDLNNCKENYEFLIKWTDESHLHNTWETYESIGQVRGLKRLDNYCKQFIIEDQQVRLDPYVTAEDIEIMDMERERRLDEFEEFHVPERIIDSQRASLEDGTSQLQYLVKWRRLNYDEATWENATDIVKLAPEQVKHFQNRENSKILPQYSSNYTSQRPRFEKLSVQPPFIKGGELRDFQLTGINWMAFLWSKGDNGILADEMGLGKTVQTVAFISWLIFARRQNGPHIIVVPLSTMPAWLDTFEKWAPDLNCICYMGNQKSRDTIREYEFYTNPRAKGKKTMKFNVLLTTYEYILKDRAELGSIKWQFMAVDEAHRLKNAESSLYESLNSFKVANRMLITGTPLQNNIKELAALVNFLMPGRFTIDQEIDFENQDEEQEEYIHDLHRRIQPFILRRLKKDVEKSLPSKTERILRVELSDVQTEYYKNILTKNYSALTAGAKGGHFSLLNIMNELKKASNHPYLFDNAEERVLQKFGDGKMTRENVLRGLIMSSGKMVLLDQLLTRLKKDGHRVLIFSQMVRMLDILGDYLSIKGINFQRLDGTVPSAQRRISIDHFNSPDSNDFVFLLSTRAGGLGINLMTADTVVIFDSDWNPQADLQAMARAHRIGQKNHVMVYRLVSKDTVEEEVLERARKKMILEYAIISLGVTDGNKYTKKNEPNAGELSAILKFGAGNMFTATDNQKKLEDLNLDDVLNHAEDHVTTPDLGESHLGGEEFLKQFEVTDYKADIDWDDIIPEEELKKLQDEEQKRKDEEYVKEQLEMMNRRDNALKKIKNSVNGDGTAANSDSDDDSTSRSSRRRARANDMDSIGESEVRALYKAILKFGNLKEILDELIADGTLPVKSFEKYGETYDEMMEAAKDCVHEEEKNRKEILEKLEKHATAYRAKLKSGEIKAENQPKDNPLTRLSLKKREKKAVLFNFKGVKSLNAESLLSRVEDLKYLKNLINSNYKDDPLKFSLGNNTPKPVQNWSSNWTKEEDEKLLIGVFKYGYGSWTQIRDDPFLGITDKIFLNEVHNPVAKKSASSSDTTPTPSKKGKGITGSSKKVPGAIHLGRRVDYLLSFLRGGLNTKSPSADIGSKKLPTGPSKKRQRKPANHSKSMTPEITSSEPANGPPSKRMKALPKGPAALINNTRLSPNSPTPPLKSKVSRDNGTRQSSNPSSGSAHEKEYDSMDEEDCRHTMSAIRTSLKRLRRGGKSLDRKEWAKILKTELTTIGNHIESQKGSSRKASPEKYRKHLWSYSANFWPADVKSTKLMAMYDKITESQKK
Compound,Percent Effect [1],Percent Effect [2],Percent Effect [3],Percent Effect [4],Percent Effect (Trypanosoma cruzi),Percent Effect [5],Percent Effect [6],Percent Effect (Homo sapiens),Percent Effect [7],Percent Effect [8],Percent Effect [9]
Cc1cc(C2CCCN(C(=O)c3ccc(C)[nH]c3=O)C2)n[nH]1 (stereo unspecified),1.38%,0%,-0.306%,6.13%,-1.04%,-0.401%,1.08%,-7.96%,3.45%,-1.24%,4.03%
CC(=O)N1CCN(C(=O)c2cc(-n3cnnn3)ccc2Cl)CC1,-7.31%,2.63%,-6.84%,0.287%,-2.63%,-4.73%,6.04%,9.34%,-2.13%,-2.6%,0.334%
Cc1ccc(Nc2nccc(C3CCCN(CC(=O)N(C)C)C3)n2)nc1 (stereo unspecified),-5.52%,5.33%,-1.77%,6.73%,5.51%,-6.76%,13.8%,-1.72%,11.7%,19.2%,-2.77%
CCN(CC)C(=O)CCNC(=O)Cc1nc(-c2ccco2)oc1C,-7.31%,-2.67%,-3.57%,-1.71%,-5.75%,-0.521%,17.3%,-3.68%,-1.64%,3.7%,-7.39%
Cc1cc2n(n1)CC(CNCc1ccc(-n3cccn3)nc1)CN2 (stereo unspecified),-1.63%,5.26%,-8.03%,8.37%,13.2%,-0.766%,7.69%,1.93%,11.3%,21.9%,-9.89%
O=C(c1cccs1)N1C[C@H]2CC[C@@]3(N=C(c4ccccc4)NC3=O)[C@H]2C1,-1.64%,7.79%,0.0999%,7.14%,-2.06%,-4.14%,13.3%,9.87%,1.07%,13.6%,-0.884%
CCc1ccc(CN2CCC3(CC2)CC(N2CCN(C)CC2)CO3)cc1 (stereo unspecified),-9.52%,0%,7.52%,5.26%,-0.293%,-2.23%,11.6%,-0.446%,4.32%,5.13%,14%
CC(NC(=O)CCCOc1ccccc1Cl)c1ccncc1 (stereo unspecified),-5.33%,0%,2.41%,0.805%,-8.42%,-2.27%,6.39%,27.7%,-2.15%,2.5%,110%
COc1cc2cc(C(=O)N[C@@H](C)C(=O)O)n(C)c2c(OC)c1OC,0.309%,4%,0.773%,3.31%,-5.89%,-12.8%,13.1%,0.994%,8.47%,7.69%,-9.47%
Cc1cnn(CC(C)NCc2ccc(-n3cccn3)cc2)c1 (stereo unspecified),-1.91%,1.27%,2.55%,-4.21%,-3.18%,0.645%,-0.858%,-0.795%,0%,-12.7%,-18.2%
CC(=O)N1CC(=O)N(c2cnn(C)c2)CC12CCN(CC1CC1)C2 (stereo unspecified),-2.91%,0%,1.91%,0.306%,-3.52%,1.67%,0.423%,-7.14%,4.95%,1.22%,-0.193%
COc1ncc(-c2nccn2CCN(C)C)cn1,-3.87%,-2.7%,-2.61%,1.15%,-0.965%,-3.81%,20.9%,2.02%,-2.65%,2.44%,-3.6%
CNS(=O)(=O)c1cc(C(=O)NC2CCOc3ccccc32)cc(C)c1C (stereo unspecified),-6.38%,-2.63%,13.9%,-3.37%,-3.41%,-4.73%,8.53%,-0.414%,4.25%,7.79%,7.83%
COc1ccc(C)cc1CN1CCCC1c1noc(C2CC2)n1 (stereo unspecified),-1.46%,-2.7%,-7.59%,-1.73%,5.85%,-9.8%,18.7%,67.4%,9.9%,18.3%,-3.74%
CN1CCCN(C(=O)c2ccc3c(c2)nc(N2CCOCC2)n3C)CC1,-0.416%,4.17%,-3.77%,-0.695%,-3.6%,-0.883%,18.2%,21.6%,2.1%,2.56%,-1.63%
Cc1ccc(-n2nnc(C(=O)NS(C)(=O)=O)c2C2CC2)cc1,-1.84%,0%,-7.9%,0.772%,7.52%,-1.66%,-0.179%,12.9%,2.97%,13.4%,3.65%
